Data reported in PubChem BioAssay.

These compounds were tested against Focal adhesion kinase 1 (Homo sapiens) (UniProt Q05397) (assay: small-molecule microarray binders of FAK, primary screen, biochemical, 635/667 nm fluorescence, BSA, DTT (AID 1130;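 further: composite of spot emission at 667 nm and signal to noise over triplicate slides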)). Conditions: PTK2 binding, 635 nm fluorescence, higher = more signal.
Focal adhesion kinase 1 (Homo sapiens), sequence (Q05397 whole entry, looked up): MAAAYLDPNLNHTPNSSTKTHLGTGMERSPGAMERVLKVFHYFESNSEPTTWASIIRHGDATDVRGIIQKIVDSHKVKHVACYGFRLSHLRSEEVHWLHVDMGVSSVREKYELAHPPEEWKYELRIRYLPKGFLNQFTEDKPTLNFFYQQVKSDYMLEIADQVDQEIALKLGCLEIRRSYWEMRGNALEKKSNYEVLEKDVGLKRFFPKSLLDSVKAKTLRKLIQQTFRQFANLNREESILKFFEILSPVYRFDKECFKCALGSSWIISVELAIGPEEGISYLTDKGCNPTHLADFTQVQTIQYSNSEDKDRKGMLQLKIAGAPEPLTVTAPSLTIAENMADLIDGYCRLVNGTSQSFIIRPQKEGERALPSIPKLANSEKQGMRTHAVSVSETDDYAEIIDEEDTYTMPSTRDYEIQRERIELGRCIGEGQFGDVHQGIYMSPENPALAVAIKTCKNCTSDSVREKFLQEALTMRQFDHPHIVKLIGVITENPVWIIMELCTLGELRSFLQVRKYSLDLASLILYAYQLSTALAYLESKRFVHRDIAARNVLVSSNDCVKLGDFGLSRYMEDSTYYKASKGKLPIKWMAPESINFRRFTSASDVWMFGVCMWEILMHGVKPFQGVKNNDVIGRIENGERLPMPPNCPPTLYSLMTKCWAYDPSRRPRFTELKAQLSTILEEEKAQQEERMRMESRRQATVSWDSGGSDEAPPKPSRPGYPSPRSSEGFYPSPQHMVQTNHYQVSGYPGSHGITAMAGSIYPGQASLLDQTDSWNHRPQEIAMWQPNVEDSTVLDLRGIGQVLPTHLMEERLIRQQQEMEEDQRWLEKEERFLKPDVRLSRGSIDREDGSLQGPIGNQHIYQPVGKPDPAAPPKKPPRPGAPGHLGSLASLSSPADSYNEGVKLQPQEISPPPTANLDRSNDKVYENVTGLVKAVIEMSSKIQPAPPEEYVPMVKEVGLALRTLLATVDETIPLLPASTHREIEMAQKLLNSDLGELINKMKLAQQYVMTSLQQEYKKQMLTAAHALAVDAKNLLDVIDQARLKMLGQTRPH

Point of comparison: `COc1ccc([Si](C)(C)[C@@H]2[C@@H](CCO)O[C@]3(C(=O)N(Cc4cccc(NC(=O)[C@H](C)O)c4)c4ccccc43)[C@H]2C)cc1`, composite z-score 0.642. Against it:
- COc1ccc([Si](C)(C)[C@@H]2[C@@H](CC(=O)N3Cc4ccccc4C[C@H]3CO)O[C@]3(C(=O)N(Cc4ccc(N5C(=O)c6cccc7cccc5c67)cc4)c4ccccc43)[C@H]2C)cc1 — higher, 0.949
- C=CCC(OC(C)=O)[C@@H]1[C@@H](N(Cc2ccc(-c3cccc(C(F)(F)F)c3)o2)C(=O)c2ccc(-c3ccccc3)cc2)c2cc(OCCCO)ccc2N1C(=O)Cc1ccc2ccccc2c1 (some centres undefined) — lower, 0.0827
- C=CCNC(=O)[C@H]1[C@@H]2C(=O)O[C@@H](c3ccccc3)[C@@H](c3ccccc3)N2[C@@H](c2ccccc2OCCO)[C@]12C(=O)N(C(=O)OCCOC)c1ccc(C#CC3(O)CCCCCC3)cc12 — lower, 0.325
- CCCCC[C@H]1OC[C@@]23C=C(Br)[C@@H](CC12)[C@@]1(CO1)C3=O (some centres undefined) — lower, 0.215
- C=CCN1Cc2ccccc2[C@@H]2OC(c3ccc(OCCCO)cc3)=N[C@]2(CC=C)C1=O — higher, 0.68
- Cc1ccc(NN2C(C(O)c3c(F)cccc3Cl)C=CC3C(=O)N(C4CCCCC4)C(=O)C32)cc1 (centres undefined) — lower, 0.601
- CCCCC(CC)C(O)C1C=CC2C(=O)N(c3ccccc3)C(=O)C2N1Nc1ccc(C#N)cc1 (centres undefined) — higher, 0.702
- NC(=O)[C@H]1[C@@H]2C(=O)O[C@@H](c3ccccc3)[C@@H](c3ccccc3)N2[C@@H](c2ccc(OCCO)cc2)[C@]12C(=O)Nc1ccc(C#CCCO)cc12 — higher, 0.798
- CCC1=C2CN(Cc3ccccc3)[C@@H](C(=O)Cc3ccccc3)C2C=CCC1 (some centres undefined) — lower, -0.383
- [N-]=[N+]=Nc1ccccc1C[C@]1(C(=O)NCC(O)CO)COC(c2ccc(OCCCO)cc2)=N1 (some centres undefined) — lower, 0.352
- CCCC=C(CCC)[C@@H](NP(=O)(c1ccccc1)c1ccccc1)c1ccc(-c2ccccc2)cc1 — lower, 0.332
- CCOC(=O)C[C@H]1[C@H](OC(=O)c2ccc(C(=O)c3ccccc3)cc2)[C@@H](NC(=O)c2ccc(-c3ccccc3)cc2)c2cc(OCCCO)ccc2N1C(=O)Cc1ccc(OC)cc1 — lower, 0.0784
- CO[C@H]1O[C@H](CO)[C@@H](OC(=O)CCc2ccccc2)[C@@H]2OC(=O)[C@@H](Cc3ccccc3)C/C=C/C[C@H](Cc3ccccc3)C(=O)O[C@@H]12 — lower, 0.178
- CCOC(=O)C1=C[C@@H](c2ccccc2)N(S(=O)(=O)c2ccc(C)cc2)[C@H]1c1ccc(OC)cc1 — lower, 0.501
- [N-]=[N+]=Nc1ccccc1C[C@]1(C(=O)NCCN2CCOCC2)COC(c2ccc(OCCCO)cc2)=N1 — higher, 0.696
- COc1ccc([Si](C)(C)[C@H]2[C@H](CC(=O)N3Cc4ccccc4C[C@H]3CO)O[C@@]3(C(=O)N(Cc4ccc(N5CCOC5=O)cc4)c4ccccc43)[C@@H]2C)cc1 — lower, 0.109
- CS(=O)(=O)CCOC(=O)C1=CC(c2ccc(CO)cc2)=CC(C2CC2)N(Cc2sc3ccccc3c2Cl)C=C1C(=O)OCCS(C)(=O)=O (centres undefined) — higher, 0.716
- CCCCNC(=O)c1ccc(C#CC(C)(C)C)c(OC(C)=O)c1 — higher, 0.797
- O=C1C2C=CC(C(O)c3ccco3)N(Nc3ccccc3F)C2C(=O)N1c1ccccc1 (centres undefined) — higher, 0.705
- COc1cc(NN2C(C(O)c3ccco3)C=CC3C(=O)N(C)C(=O)C32)cc(OC)c1OC (centres undefined) — lower, -0.422
- COC(=O)[C@@]1(Cc2ccc(F)cc2)[C@H]2c3cc(C(=O)N(C)C)n(CCc4ccc(OC)c(Br)c4)c3C[C@H]2CN1C(=O)c1ccccc1 — lower, 0.178
- CC(C)[Si](C#CCCCC#N)(O[C@H](c1ccccc1)c1cn(Cc2ccccc2)nn1)C(C)C — lower, -0.359
- COCCOC(=O)N1C(=O)[C@@]2(c3cc(C#CC4(O)CCCCCC4)ccc31)[C@H](C(=O)Nc1nc3ccccc3s1)[C@H]1C(=O)O[C@H](c3ccccc3)[C@H](c3ccccc3)N1[C@@H]2c1ccc(O)cc1 — higher, 0.783
